Results filed as inconclusive are left out. Values without a mark were called inactive. Unless noted, the call rests on the fitted dose curve; in most records, active means well fitted cell-killing curve with a large enough effect in the repeat runs; inconclusive means weak or mixed curves, or effect the other way; inactive means flat fitted curve, though single readings scatter.
experiment: qHTS assay to identify small molecule agonists of the TGF-beta/Smad signaling pathway - cell viability counter screen (AID 1346829); conditions: SBE-bla HEK293T viability, CellTiter-Glo luminescence, 5 h; series mostly up to 76.8 µM; activity change, negative = cytotoxicity: at the top concentration; further: top concentration of the series differs between compounds; nearly all actives have a fitted effect of over 45% in size
In short: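 After overnight seating at 37 C and 5% CO2, reporter cells got compounds for 5 hr and FRET substrate for 2 hr; cell viability then came from CellTiter-Glo luminescence.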
On the % scale 0 is the no-effect control and ±100 the full control effect.

Row | Structure (SMILES) | activity change, negative = cytotoxicity
1 | CN1CCN(c2cc3c(nn2)Oc2ccccc2N3C)CC1 | 19.9% [at 15.8 µM]
2 | COc1ccnc(CS(=O)c2nc3cc(OC(F)F)ccc3[nH]2)c1OC (configuration not stated) | 2.23%
3 | C[C@H]1[C@H](NC(=O)/C(=N/OC(C)(C)C(=O)O)c2csc(N)n2)C(=O)N1S(=O)(=O)O (stereo in doubt) | 7.21% [at 35.3 µM]
4 | CC(C)C[C@@H](N)C(=O)O | 15.2% [at 15.8 µM]
5 | CCC(C)(CCCC(C)C)OC(C)=O (configuration not stated) | 6.39%
6 | C=CCCC(=O)O | 1.14%
7 | CCC(C)(CN(C)C)OC(=O)c1ccccc1 (configuration not stated) | -3.44% [at 35.3 µM]

experiment: qHTS assay to identify small molecule agonists of the TGF-beta/Smad signaling pathway (AID 1346859; active means well fitted activation curve with a large enough effect in the signal ratio in the repeat runs, not every such curve was filed as active; the % refers to the signal ratio); conditions: SBE-bla HEK293T, TGF-beta/Smad beta-lactamase reporter, 5 h; series mostly up to 76.8 µM; activation: at the top concentration
In short: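 Fluorescence (ex 405 nm; em 460 and 530 nm) was read 2 h after LiveBLAzer FRET substrate at RT. The preceding compound treatment of overnight-plated SBE-bla HEK293T cells lasted 5 h at 37 C.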

Row | Structure (SMILES) | activation
8 | CCCc1nn(C)c2c(=O)[nH]c(-c3cc(S(=O)(=O)N4CCN(C)CC4)ccc3OCC)nc12 | -2.92% [at 35.3 µM]
9 | CN(C)C(=O)Oc1ccc[n+](C)c1 | -0.158% [at 35.3 µM]
10 | CCC(=O)OCc1ccccc1 | 0.089%
11 | CCN1C=CN(C)C1C (configuration not stated) | -0.705%
12 | C1CCC2(CCCCO2)OC1 | 2.15%
13 | CCC(C(=O)NC(=O)NC(C)=O)c1ccccc1 (configuration not stated) | 1.09% [at 35.3 µM]
14 | CC(=O)N[C@H]1[C@H]([C@H](O)[C@H](O)CO)OC(C(=O)O)=C[C@@H]1N=C(N)N | 0.833% [at 35.3 µM]
15 | Cc1c(N)c(=O)n(-c2ccccc2)n1C | -1.17% [at 35.3 µM]
16 | CCCO[Si](OCCC)(OCCC)OCCC | 3.16%
17 | CCO[Si](OCC)(OCC)c1ccccc1 | 2.82%
18 | COc1ccccc1OCC1CNC(=O)O1 (configuration not stated) | -0.533% [at 35.3 µM]
19 | C[C@@H]1CCC[C@H](C)N1 | 2.32% [at 35.3 µM]
20 | CN1CCN(c2cc3c(nn2)Oc2ccccc2N3C)CC1 | 3.68% [at 15.8 µM]
21 | Cc1coc2ccccc2c1=O | 2.85% [at 35.3 µM]
22 | CCCCCCCCCCCCSC | 1.31%
23 | C=CC(C)(CCC=C(C)C)OC(=O)CC (configuration not stated) | 0.108%
24 | CN1[C@@H]2CC[C@H]1CC(OC(=O)C(O)c1ccccc1)C2 (some centres not stated) | 1.92% [at 35.3 µM]
25 | COc1ccnc(CS(=O)c2nc3cc(OC(F)F)ccc3[nH]2)c1OC (configuration not stated) | -2.14%

Row | Structure (SMILES) | activation
26 | C[C@H]1[C@H](NC(=O)/C(=N/OC(C)(C)C(=O)O)c2csc(N)n2)C(=O)N1S(=O)(=O)O (stereo in doubt) | 1.79% [at 35.3 µM]
27 | CC(C)C[C@@H](N)C(=O)O | 0.277% [at 15.8 µM]
28 | CCOC(=O)C(=O)CCCCCCl | -0.421% [at 35.3 µM]
29 | CO[C@@]1(NC(=O)C(C(=O)O)c2ccc(O)cc2)C(=O)N2C(C(=O)O)=C(CSc3nnnn3C)CO[C@@H]21 (some centres not stated) | -0.158% [at 35.3 µM]
30 | c1ccc2sc(SN3CCOCC3)nc2c1 | 2.18% [at 35.3 µM]
31 | Cc1cccc(C)c1NC(=O)CC12CCCN1CCC2 | -3.02% [at 35.3 µM]
32 | CCCCCC(=O)OCCc1ccccc1 | 1.73%
33 | C[N+]1(C)[C@@H]2CC(OC(=O)[C@H](CO)c3ccccc3)C[C@H]1[C@@H]1O[C@@H]12 (some centres not stated) | 4.09% [at 35.3 µM]
34 | CC(C)[C@H]1CC[C@@H](C)CC1=O | -0.0225%
35 | CCC(C)(CCCC(C)C)OC(C)=O (configuration not stated) | -1.24%
36 | NC(=O)N[C@@H](CCC(=O)O)C(=O)O | 0.962% [at 35.3 µM]
37 | C=CCCC(=O)O | 0.0008%
38 | C=CCCCCCCCCC(=O)OCC | 0.0971%
39 | CO[Si](C)(OC)c1ccccc1 | 4.08%
40 | CCC(C)(CN(C)C)OC(=O)c1ccccc1 (configuration not stated) | -0.616% [at 35.3 µM]
41 | C=CC(=O)OCCCl | 1.78%
42 | CC(C)(C#N)Nc1nc(Cl)nc(NC2CC2)n1 | 1.78%
